# Source: PubChem
# Only a selection was taken, and hits are over-represented in it overall.
# Tgondii IFNg: T. gondii growth inhibition with IFN-gamma, primary screen, cell-based. activity change, negative = inhibition, % (concentration not given with the values). AID 1259416, 2018. 69,000 compounds, 3.8% hits. Toxoplasma gondii growth in IFN-gamma-treated host cells; stronger effect = lower value; in the data active = activity change below about -70%, passing the limit was not always enough;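 note: host cells are HeLa cells infected with Toxoplasma gondii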
# Numbers stand for hits; n = inactive; ! = not active in a repeat.
SMILES,Tgondii IFNg
CCCS(=O)(=O)N1CCO[C@@H]2[C@H]1CC[C@H]2OCC1CCOCC1,n
CC1(C)CCC(c2ccc(Cl)cc2)=C(CN2CCN(c3ccc(C(=O)NS(=O)(=O)c4ccc(N[C@H](CCN5CCOCC5)CSc5ccccc5)c(S(=O)(=O)C(F)(F)F)c4)cc3)CC2)C1,-72.1
CC(C)(C)n1nc(-c2cccc3ccccc23)c2c(N)ncnc21,-76!
CC(CCc1ccc(F)cc1)NC(=O)c1cc(C(C)(C)C)oc1CN1CCOCC1 (centres undefined),n
Cc1oc(-c2ccc(OC(C)C)cc2)nc1CSc1nc2c(=O)[nH]cnc2n1C,n
O=C(Cn1c(=O)cc(C(=O)N2CCCC2)c2ccccc21)Nc1ccc(F)c(Cl)c1,n
CCOc1ccc(NC(=O)c2nc3ccccc3nc2-n2nc(C)cc2C)cc1,-98.5
Cc1ccc2c(c1C)-n1cccc1C1(CCN(C(=O)CCc3ccccc3)CC1)N2,n
COc1cc(Nc2nc(SCc3ccccc3Cl)nc3ccccc23)cc(OC)c1OC,n
Cc1ccc(NC(=O)CC(=O)N(CC#Cc2ccccc2)C2CC2)cc1,n
Cc1cc(C)n(Cc2nc(-c3ccc(NC(=O)c4ccccc4)cc3)oc2C)n1,n
Cc1ccc(C(=O)Nc2ccc(-c3nc(Cn4nc(C)cc4C)c(C)o3)cc2)c(C)c1,n
COc1ccc(CN(C)c2ccc(-c3nccn3C)nn2)cc1OC,n
COc1cc(CNC2(c3ccccc3F)CCCC2)ccc1OCc1c(C)noc1C,n
Cc1ccc(CNc2nc(-c3nnc(-c4ccccc4)o3)nc3ccccc23)o1,n
CCCC(=O)N1CCc2c([nH]c3ccccc23)C1c1ccc(C)cc1 (centres undefined),n
CCOc1ccc(CNC(=O)c2nc(Nc3ccc(C)cc3)c3ccccc3n2)cc1,n
CCc1ccc(NC(=O)N2CCC(c3nc(C(=O)N4CCOCC4)c(C)o3)CC2)cc1,n
CCOC(=O)C1CCN(Cc2cc(OC)c(OC)cc2OC)CC1,n
Cc1cc2c(cc1-c1nccn1-c1ccc3cn[nH]c3c1)OCO2,-81.1
COC(=O)NC(C)CNc1nccc(-c2cn(C(C)C)nc2-c2cc(Cl)cc(NS(C)(=O)=O)c2F)n1 (centres undefined),-71
CCc1cc(=O)oc2cc(OCC=C(C)C)ccc12,n
O=S(=O)(c1ccc2c(c1)CCCC2)N1CCC2(CC1)NCCN=C2NCc1ccccc1,n
CCN1c2cc(C)ccc2-n2cccc2C12CCN(C(=O)Nc1cc(OC)ccc1OC)CC2,-111
COc1cccc(-c2nccc(C3CCCN3C(=O)c3ccc4ncccc4c3)n2)c1 (centres undefined),n
SMILES,Tgondii IFNg
Cc1occc1C(=O)N1CCC2OCCCC2(COc2cccnc2)C1 (centres undefined),n
Cn1ncc2c(N3CCN(C(=O)N4CCOCC4)CC3)nc(C(C)(C)C)nc21,n
O=c1ccc2cc(S(=O)(=O)N3CCCC3)ccc2[nH]1,n
CC(c1ccccn1)N(C)Cc1ccc2nonc2c1 (centres undefined),n
CC(=O)[C@H]1[C@H](C#N)C[C@H]2[C@@H]3CC=C4C[C@@H](O)CC[C@]4(C)[C@H]3CC[C@@]21C,-84.4
Cc1ccc2c(c1C)-n1cccc1C1(CCN(C(=O)CC3CCCC3)CC1)N2,-87.6
COc1cccc(C#Cc2ccc3c(c2)O[C@@H](CN(C)C(=O)CN2CCOCC2)[C@@H](C)CN([C@H](C)CO)S3(=O)=O)c1,n
CCCCCCCc1nc2c(=O)[nH]c3ccccc3c2o1,n
CC(=O)NCC(=O)N1CCC2(CC1)C(=O)N(CC1CC1)CCN2C,n
Cc1ccc(C2c3[nH]c4ccccc4c3CCN2C(=O)c2ccccc2)cc1 (centres undefined),n
Cc1nc(-c2ccc(F)cc2)sc1CCNC(=O)C(=O)Nc1ccc2c(c1)OCO2,-72
Cn1nc(CN2CCCCC2)c2c1CN(C(=O)c1cccc(C#N)c1)C2,n
CCCN1C(=O)CCc2cc(NC(=O)c3cccc(C#N)c3)ccc21,n
COc1ccc(S(=O)(=O)Nc2ccc3c(c2)C(=O)N([C@@H](C)CO)C[C@@H](C)[C@H](CN(C)S(=O)(=O)c2ccc(Cl)cc2)OCCCC[C@@H](C)O3)cc1,n
COc1ccc(-c2cc(=O)c3c(O)cc(O)cc3o2)cc1O,n
O=C1CC(c2cn(Cc3ccccc3)c3ccccc23)C(=O)N1c1ccccc1 (centres undefined),n
C[C@H]1CCCCO[C@@H](CN(C)Cc2ccncc2)[C@@H](C)CN([C@@H](C)CO)C(=O)c2cc(NS(=O)(=O)c3ccc(Cl)cc3)ccc2O1,n
CCc1cc(=O)oc2cc3occ(-c4ccc(OC)c(F)c4)c3cc12,-78
CCN1CCC2(CCC1=O)CC(NC(=O)c1ccncc1)c1ccccc1O2 (centres undefined),n
CCOc1ncccc1C(=O)NC(c1ccccc1)c1ccncc1 (centres undefined),n
Cn1cnc2c(NCc3ccccc3)nc(C3CCN(S(C)(=O)=O)CC3)cc21,n
O=C(/C=C/c1ccccc1)NC(NC(=S)Nc1ccc(Cl)cc1)C(Cl)(Cl)Cl (centres undefined),-78.0
CCCCOc1cc(C(=O)NCCN(CC)CC)c2ccccc2n1,n
O=c1[nH]c(O)c(N=Nc2ccc(S(=O)(=O)N3CCCC3)cc2)c(=O)[nH]1,-74
O=C(OCc1ccccc1)c1ccccc1,n
O=c1[nH]c2ccccc2c(O)c1-c1nc(-c2ccccc2Br)no1,n
Cc1ccc2c(c1)NC1(CCN(C(=O)CCc3ccccc3)CC1)c1cccn1-2,n
